The source of these data is PubChem BioAssay (NCATS).

SMILES strings stand for the structures. Records with an inconclusive call do not appear. Unmarked numbers belong to inactive results. Active and inactive are the calls of the source. Calls follow the shape of the dose curve; as a rule, active = well fitted curve in the direction sought with a large enough effect; inconclusive = small, poorly fitted or top-dose-only effect, or another doubt; inactive = no such curve, though single readings can be large; an effect the other way counts as inactive or inconclusive.

Assay [1] is described as follows: NS1 protein of Zika virus - qHTS assay to identify small molecule inhibitors in human HEK 293 cells (AID 1347053). Also: series mostly up to about 46 µM; nearly all actives have a fitted effect of over 55% in size. In short, it runs like this: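 Read-out is a two-antibody TR-FRET for ZIKV NS1, normalized between uninfected cells and infected cells. Compound added 1 h before MR766 infection at MOI 0.5; human HEK 293 cells incubated 24 h, 37 C.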
Assay [2] can be described thus: qHTS of pediatric cancer cell lines to identify multiple opportunities for drug repurposing: Primary screen for TC32 cells (AID 1347089). Also: nearly all actives have a fitted effect of over 60% in size. An outline of the steps:
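A viability screen of TC32 cells was run over 48 h, with primary MIPE doses spanning 0.78 nM–46 µM and NPC doses 0.59 nM–46 µM. ATP luminescence (CellTiter-Glo) served as the read-out.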

Assay [3] in a line: qHTS of pediatric cancer cell lines to identify multiple opportunities for drug repurposing: Primary screen for DAOY cells (AID 1347090). Also: series mostly up to about 46 µM; nearly all actives have a fitted effect of over 55% in size. In short, it runs like this: (§1)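 Eight- or eleven-point concentration series, 48 h treatment at 37 degrees C in growth media; readout CellTiter-Glo luminescence. Potency and efficacy were taken from the concentration-response curves.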
Assay [4] in a line: qHTS of pediatric cancer cell lines to identify multiple opportunities for drug repurposing: Primary screen for SJ-GBM2 cells (AID 1347091). In short, it runs like this: as §1
Assay [5] can be described thus: qHTS of pediatric cancer cell lines to identify multiple opportunities for drug repurposing: Primary screen for A673 cells (AID 1347092). Also: nearly all actives have a fitted effect of over 45% in size. In short, it runs like this:
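Titration-based qHTS on A673 cells: MIPE compounds spanned 11 points (0.78 nM to 46 µM final), NPC compounds 8 points (0.59 nM to 46 µM final). Viability after 48 h was measured by ATP luminescence.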

Assay [6] is described as follows: qHTS of pediatric cancer cell lines to identify multiple opportunities for drug repurposing: Primary screen for SK-N-MC cells (AID 1347093). Also: series mostly up to about 46 µM. An outline of the steps:
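Metabolically active cells were quantified by ATP-dependent luminescence (CellTiter-Glo, 15 min at room temperature) following 48 h treatment. Cells had been plated at 500-1,000 per well and settled for 5 h beforehand.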

A short description of assay [7]: qHTS of pediatric cancer cell lines to identify multiple opportunities for drug repurposing: Primary screen for BT-37 cells (AID 1347094). Also: potency is read from the fitted curve at half-maximal effect. An outline of the steps:
(§2)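 Quantitative HTS format: each compound titrated (MIPE 11 points from 0.78 nM, NPC 8 points from 0.59 nM) onto cells plated 5 hours earlier. After 48 h at 37 degrees C, CellTiter-Glo luminescence was recorded.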

Assay [8] is described as follows: qHTS of pediatric cancer cell lines to identify multiple opportunities for drug repurposing: Primary screen for NB-EBc1 cells (AID 1347095). An outline of the steps: as §2
The nature of assay [9]: qHTS of pediatric cancer cell lines to identify multiple opportunities for drug repurposing: Primary screen for U-2 OS cells (AID 1347096). Also: nearly all actives have a fitted effect of over 50% in size. In short, it runs like this: (§3)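 Cells (500-1,000/well) in growth media were settled 5 h at 37 degrees C, then given compounds for 48 h. Viability was read as CellTiter-Glo luminescence. Primary runs used MIPE at 11 points (0.78 nM-46 µM) and NPC at 8 points (0.59 nM-46 µM); follow-ups used 11 points.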

The nature of assay [10]: qHTS of pediatric cancer cell lines to identify multiple opportunities for drug repurposing: Primary screen for SK-N-SH cells (AID 1347098).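 Also: DMSO served as neutral control and bortezomib at 2.3 µM as positive control; nearly all actives have a fitted effect of over 65% in size.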 An outline of the steps:
(§4)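 Cells (500-1,000/well) rested 5 h, then received compounds for 48 h; metabolically active cells were measured by CellTiter-Glo luminescence. Final concentrations spanned up to 46 µM (MIPE, 11-point) or 0.59 nM-46 µM (NPC, 8-point) in primary screens, 11-point in follow-ups.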

Assay [11] in a line: qHTS of pediatric cancer cell lines to identify multiple opportunities for drug repurposing: Primary screen for NB1643 cells (AID 1347099). Also: nearly all actives have a fitted effect of over 50% in size. In short, it runs like this:
as §2

A short description of assay [12]: qHTS of pediatric cancer cell lines to identify multiple opportunities for drug repurposing: Primary screen for LAN-5 cells (AID 1347100). An outline of the steps:
as §3

Assay [13] is described as follows: qHTS of pediatric cancer cell lines to identify multiple opportunities for drug repurposing: Primary screen for BT-12 cells (AID 1347101). Also: nearly all actives have a fitted effect of over 25% in size. An outline of the steps:
as §4

Assay [14] in a line: qHTS of pediatric cancer cell lines to identify multiple opportunities for drug repurposing: Primary screen for Rh18 cells (AID 1347102). Also: nearly all actives have a fitted effect of over 65% in size. In short, it runs like this: as §3
Assay [15] is described as follows: qHTS of pediatric cancer cell lines to identify multiple opportunities for drug repurposing: Primary screen for Saos-2 cells (AID 1347097). Also: nearly all actives have a fitted effect of over 40% in size. In short, it runs like this: as §2
The nature of assay [16]: qHTS of pediatric cancer cell lines to identify multiple opportunities for drug repurposing: Primary screen for OHS-50 cells (AID 1347103). Also: nearly all actives have a fitted effect of over 40% in size. In short, it runs like this: as §4

As to `NS(=O)(=O)c1ccc(N2CCCCS2(=O)=O)cc1`, the Potency result in assay [1], in assay [2], in assay [3], in assay [4], in assay [5] and in assay [6] was “inactive” in each case. The Potency result in assay [7], in [8], in assay [9], in assay [10], in assay [11] and in assay [12] was “inactive” each time. Besides, the Potency entry in assay [13] and in [14] was “inactive” in each case.
With `CCCC(=O)O[C@]1(C(=O)COC(=O)CC)CC[C@H]2[C@@H]3CCC4=CC(=O)CC[C@]4(C)[C@H]3[C@@H](O)C[C@@]21C`, the Potency result in assay [1], in [2], in [3], in assay [4], in assay [5] and in assay [6] was “inactive” throughout. The Potency result in [7], in assay [8], in assay [9], in [15], in [10] and in assay [11] was “inactive” each time. The Potency entry in [13], in assay [14] and in assay [16] was “inactive” each time.
With `CCC1(c2cnc[nH]2)Cc2ccccc2C1`, the Potency entry in assay [1], in [2], in assay [3], in assay [4], in assay [5] and in [6] was “inactive” throughout. Besides, the Potency result in assay [7], in [8], in assay [9], in assay [10], in assay [11] and in [12] was “inactive” in each case. In addition, the Potency result in assay [13] and in [14] was “inactive” each time.
Take `Cc1ncc(CO)c(CO)c1O`: the Potency entry in assay [1], in [2], in assay [3], in assay [4], in assay [5] and in assay [6] was “inactive” throughout. The Potency entry in assay [7], in assay [8], in assay [9], in [10], in assay [11] and in [12] was “inactive” in each case. Moreover, the Potency entry in assay [13], in assay [14] and in assay [16] was “inactive” each time.
For the compound `COc1cc(/C=C/C(N)=O)cc(OC)c1OC`, the Potency result in assay [1], in assay [2], in [3], in assay [4], in assay [5] and in assay [6] was “inactive” in each case. Further, the Potency result in assay [8], in [9], in assay [15], in assay [10], in assay [12] and in assay [13] was “inactive” throughout. For the same compound, the Potency result in assay [14] and in assay [16] was “inactive” in each case. Further, in assay [7], the Potency was 1 nM (active).
Consider `C[C@H]1C[C@H]2[C@@H]3CCC4=CC(=O)C=C[C@]4(C)[C@H]3C(=O)C[C@]2(C)[C@@]1(O)C(=O)CO`, for which the Potency entry in [1], in assay [2], in [3], in [4], in assay [5] and in [6] was “inactive” each time. In addition, the Potency entry in assay [7], in assay [8], in [9], in assay [15], in assay [10] and in assay [11] was “inactive” each time. In addition, the Potency entry in assay [13], in assay [14] and in assay [16] was “inactive” each time.
With `C/C(=N\O)[C@@H](C)NCC(C)(C)CN[C@H](C)/C(C)=N/O`, the Potency entry in assay [1], in assay [2], in [3], in [4], in assay [5] and in assay [6] was “inactive” throughout. For the same compound, the Potency result in assay [7], in assay [8], in assay [9], in [15], in assay [10] and in [11] was “inactive” in each case. Besides, the Potency entry in assay [12], in assay [13] and in [16] was “inactive” each time.
In the case of `CCC(=O)O[C@H]1[C@H](O[C@@H]2[C@@H](C)[C@H](O[C@H]3C[C@@](C)(OC)[C@@H](O)[C@H](C)O3)[C@@H](C)C(=O)O[C@H](CC)[C@@](C)(O)[C@H](O)[C@@H](C)C(=O)[C@H](C)C[C@@]2(C)O)O[C@H](C)C[C@@H]1N(C)C`, the Potency entry in assay [1], in [2], in [3], in assay [4], in assay [5] and in assay [6] was “inactive” in each case. The Potency entry in assay [7], in assay [8], in assay [9], in assay [15], in [10] and in assay [11] was “inactive” in each case. For the same compound, the Potency entry in assay [12], in [13], in [14] and in [16] was “inactive” in each case.
As for `OCc1cccnc1`, the Potency entry in assay [1], in assay [2], in assay [3], in [4], in assay [5] and in assay [6] was “inactive” throughout. The Potency entry in assay [7], in assay [8], in [9], in assay [15], in assay [10] and in assay [11] was “inactive” each time. Moreover, the Potency result in assay [12], in assay [13] and in assay [16] was “inactive” each time.
In the case of `CCCc1ncc(C(=O)O)s1`, the Potency result in assay [1], in assay [2], in assay [3], in assay [4], in assay [5] and in assay [6] was “inactive” throughout. Further, the Potency result in assay [7], in assay [8], in assay [9], in assay [15], in assay [10] and in assay [11] was “inactive” in each case. The Potency entry in [13], in assay [14] and in [16] was “inactive” throughout.
For `N#CSCC(=O)O`, the Potency entry in assay [1], in [2], in assay [3], in [4], in assay [5] and in [6] was “inactive” each time. Moreover, the Potency result in assay [7], in [8], in assay [9], in assay [15], in assay [10] and in assay [11] was “inactive” throughout. Also, the Potency result in assay [12], in [13] and in assay [16] was “inactive” each time.
For `C1=CC2C3C=CC(C3)C2C1` (centres undefined), the Potency entry in assay [1], in assay [2], in [3], in assay [4], in [5] and in assay [6] was “inactive” in each case. The Potency result in assay [7], in assay [8], in assay [9], in assay [15], in assay [10] and in assay [11] was “inactive” throughout. Besides, the Potency result in [13], in [14] and in assay [16] was “inactive” throughout.
As for `O=C(O)Cc1ccc(OCCNC[C@H](O)c2ccccc2)cc1`, the Potency result in [1], in assay [2], in assay [3], in assay [4], in assay [5] and in assay [6] was “inactive” each time. For the same compound, the Potency result in [7], in assay [8], in assay [9], in [15], in [10] and in assay [11] was “inactive” throughout. Moreover, the Potency entry in assay [12], in assay [13] and in [16] was “inactive” in each case.
As for `N#CC1(c2ccc(F)cc2)CCC(=O)CC1`, the Potency entry in assay [1], in [2], in [3], in assay [4], in [5] and in [6] was “inactive” in each case. In addition, the Potency result in [7], in assay [8], in assay [9], in assay [15], in assay [10] and in assay [11] was “inactive” each time. The Potency entry in [13], in assay [14] and in [16] was “inactive” each time.
Regarding `OC1(c2ccccc2)CCNCC1`, the Potency entry in assay [1], in [2], in assay [3], in assay [4], in assay [5] and in assay [6] was “inactive” each time. The Potency entry in [7], in [8], in [9], in [15], in assay [10] and in assay [11] was “inactive” each time. Further, the Potency result in [12], in assay [13] and in assay [16] was “inactive” in each case.
`CCCCNc1ccc(C(=O)OCCN(CC)CC)cc1`: the Potency entry in assay [1], in assay [2], in assay [3], in assay [4], in assay [5] and in assay [6] was “inactive” throughout. The Potency result in assay [7], in [8], in assay [9], in assay [15], in [10] and in assay [11] was “inactive” each time. The Potency entry in assay [13], in [14] and in assay [16] was “inactive” each time.
